Results from PubChem BioAssay (NCATS).
Several values for one entry are separate records, joined by “and”; a condition that tells them apart may be missing. Equal entries are not always repeated. Results filed as inconclusive are left out. Where a structure was tested more than once in an assay, its records may differ in their call. Activity calls are given as the source filed them. Unless noted, calls come from the whole dose curve; as a rule, active = well fitted curve in the direction sought with a large enough effect; inconclusive = small, poorly fitted or top-dose-only effect, or another doubt; inactive = no such curve, though single readings can be large; an effect the other way counts as inactive or inconclusive.

Assays:
[1] = P-glycoprotein substrates identified in KB-3-1 adenocarcinoma cell line, qHTS therapeutic library screen (AID 1346986); note: nearly all actives have a fitted effect of over 60% in size;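 note: potency is the fitted concentration of half-maximal effect; potency is for cytotoxicity meaning loss of cell viability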
Summary of the method: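 Counter-screen: cherry-picked hits retested in the KB pair and in HEK-293 pcDNA/MDR-19 cells ± tariquidar. Primary screen used 72 h CellTiter-Glo viability in KB-3-1 and KB-8-5-11.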

[2] = Primary qHTS for inhibitors of nuclear receptor binding SET domain protein 2 (NSD2) in an isogenic RCH-ACV NSD2 p.E1099K mutant (9B) (AID 1645876); note: nearly all actives have a fitted effect of over 70% in size; note: potency is the fitted concentration of half-maximal effect
[3] = Primary qHTS for inhibitors of nuclear receptor binding SET domain protein 2 (NSD2) in an RCH-ACV wild type WT cells (2C) (AID 1645877); note: nearly all actives have a fitted effect of over 70% in size; note: potency is the fitted concentration of half-maximal effect
[4] = target: Phospholipid hydroperoxide glutathione peroxidase GPX4 (Homo sapiens) (UniProt P36969); assay: Primary qHTS Assay for Inhibitors of Recombinant Selenoprotein Glutathione Peroxidase 4 (GPX4) (AID 1845192); conditions: outcome: dose series up to 50 µM unless noted; note: % is set by controls: 0 for no effect and ±100 for the full control effect; nearly all actives have a fitted effect of over 65% in size
Phospholipid hydroperoxide glutathione peroxidase GPX4 (Homo sapiens), sequence (P36969 whole entry, looked up): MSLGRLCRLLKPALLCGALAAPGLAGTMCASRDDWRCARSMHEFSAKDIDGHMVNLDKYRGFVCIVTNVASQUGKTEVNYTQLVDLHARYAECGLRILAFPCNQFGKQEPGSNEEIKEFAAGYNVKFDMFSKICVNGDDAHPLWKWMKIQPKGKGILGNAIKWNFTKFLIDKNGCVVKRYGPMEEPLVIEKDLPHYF
Summary of the method: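 NADPH consumption, followed by fluorescence at 340/450 nm between 0 and 15 min, reports GPX4 activity via coupled glutathione reductase (100 nM). Enzyme 200 nM was pre-exposed to compound 30 min; 0.5 mM cumene hydroperoxide and 1 mM GSH served as substrates.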

[5] = qHTS drug screen for cell cycle checkpoint inhibitors in PARPi-resistant BRCA-mutant ovarian cancer cell lines. (AID 1963452; calls by dose curve); conditions: PEO1/OlaR viability, CellTiter-Glo luminescence, 96 h, stronger effect = lower value
Summary of the method: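 PEO1, PEO4 and PEO1/OlaR ovarian cancer cells, 600 per well, exposed 96 h at 37C to a dilution series. Viability read by CellTiter-Glo luminescence, normalized to DMSO and empty wells; activity summarized as Z-AUC.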

[6] = NCATS anti-infectives library activity on HEK293 viability as a counter-qHTS vs the C. elegans viability qHTS (AID 1745854); note: % is set by controls: 0 for no effect and ±100 for the full control effect
Summary of the method: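 HEK293 cells, 1500 per well, exposed 24 hr at 37C in 5% CO2 to compounds in a 1:5 titration, up to 41.7 uM final. Viability read as CellTiter-Glo luminescence after 10 min at room temperature.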

[7] = target: Glutathione peroxidase 1 (Homo sapiens) (UniProt P07203); assay: Primary qHTS Assay for Inhibitors of Recombinant Selenoprotein Glutathione Peroxidase 1 (GPX1) (AID 1845191); note: nearly all actives have a fitted effect of over 65% in size
Glutathione peroxidase 1 (Homo sapiens), sequence (P07203 whole entry, looked up): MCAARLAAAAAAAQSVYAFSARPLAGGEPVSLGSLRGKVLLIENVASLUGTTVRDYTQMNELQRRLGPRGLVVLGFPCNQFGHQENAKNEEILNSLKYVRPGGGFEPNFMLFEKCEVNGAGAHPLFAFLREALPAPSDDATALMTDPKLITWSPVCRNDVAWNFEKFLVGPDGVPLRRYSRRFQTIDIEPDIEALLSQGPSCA
Summary of the method: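 10 nM GPX1 + cpd, 30 min RT; start w/ 1 mM GSH, 0.5 mM cumene hydroperoxide, 0.5 mM NADPH, 100 nM GR, 0.01% BSA; buffer 50 mM Tris-HCl pH 7.5, 2 mM EDTA, 150 mM NaCl; Fl 340/450, 0 & 15 min.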

[8] = target: Lysosomal acid glucosylceramidase (Homo sapiens) (UniProt P04062); assay: Glucocerebrosidase-p2 (AID 348; in the data active = potency below about 10 µM; note: potency is the fitted concentration of half-maximal effect); conditions: purified GBA, blue fluorogenic substrate, 40 min
Lysosomal acid glucosylceramidase (Homo sapiens), sequence (P04062 whole entry, looked up): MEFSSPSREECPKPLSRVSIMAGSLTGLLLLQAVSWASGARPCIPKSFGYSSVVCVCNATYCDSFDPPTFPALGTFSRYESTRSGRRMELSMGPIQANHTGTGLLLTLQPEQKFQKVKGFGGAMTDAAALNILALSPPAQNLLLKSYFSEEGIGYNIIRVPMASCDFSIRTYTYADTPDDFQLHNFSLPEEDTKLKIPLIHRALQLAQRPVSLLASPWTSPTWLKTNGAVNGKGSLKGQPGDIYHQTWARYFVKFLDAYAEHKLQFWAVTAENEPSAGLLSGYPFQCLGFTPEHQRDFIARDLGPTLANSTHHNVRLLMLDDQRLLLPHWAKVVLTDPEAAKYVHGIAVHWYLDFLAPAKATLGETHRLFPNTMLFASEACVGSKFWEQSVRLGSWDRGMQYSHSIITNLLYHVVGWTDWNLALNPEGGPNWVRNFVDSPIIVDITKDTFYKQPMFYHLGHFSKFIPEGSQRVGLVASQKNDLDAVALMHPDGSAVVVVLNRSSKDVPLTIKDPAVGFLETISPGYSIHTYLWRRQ
Summary of the method: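 Compounds titrated from 0.6 nM upwards against 0.2 nM enzyme in pH 5.9 citric acid/KH2PO4, taurocholate, tween-20; blue fluorogenic substrate 80 uM, 40 min room temperature, stopped and read Ex 365/Em 440 for AC50.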

[9] = target: Cytochrome P450 1A2 (Homo sapiens) (UniProt P05177); assay: p450-cyp1a2 (AID 410; calls by dose curve; note: potency is the fitted concentration of half-maximal effect)
Cytochrome P450 1A2 (Homo sapiens), sequence (P05177 whole entry, looked up): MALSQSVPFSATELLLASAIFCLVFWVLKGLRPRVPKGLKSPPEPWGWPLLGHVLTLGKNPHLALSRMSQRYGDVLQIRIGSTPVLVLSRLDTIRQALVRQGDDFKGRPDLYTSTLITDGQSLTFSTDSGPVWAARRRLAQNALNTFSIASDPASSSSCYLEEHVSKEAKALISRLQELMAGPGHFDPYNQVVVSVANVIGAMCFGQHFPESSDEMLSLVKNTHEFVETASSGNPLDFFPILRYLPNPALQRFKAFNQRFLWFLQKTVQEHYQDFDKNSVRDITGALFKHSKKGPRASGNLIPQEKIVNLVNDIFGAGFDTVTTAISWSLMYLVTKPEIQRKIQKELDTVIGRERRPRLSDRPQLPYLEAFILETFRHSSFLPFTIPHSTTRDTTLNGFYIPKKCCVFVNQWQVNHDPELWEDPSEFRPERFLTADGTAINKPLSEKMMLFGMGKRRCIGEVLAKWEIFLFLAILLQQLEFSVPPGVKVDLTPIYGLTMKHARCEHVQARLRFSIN
Summary of the method: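 Human CYP1A2 (20nM) demethylated Luciferin-ME at its Km (100uM) in 100mM KPO4. After 10 min compound preincubation, NADPH regeneration ran the reaction 60 min at room temperature. Luciferin was read by luminescence, normalized to 57 uM furafylline.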

[10] = NFAT Signaling Pathway (AID 444; active = well fitted curve in either direction with a large enough effect, not every such curve was filed as active;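 note: carbachol stimulus at about its EC50 of 1 µM final; % is set by controls: 0 for no effect and ±100 for the full control effect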); conditions: Jurkat NFAT-bla M1, carbachol, beta-lactamase ratio, 5 h; at 7.69 µM (top of the series)
Summary of the method: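 Read-out: CCF4 FRET ratio (460 nm/530 nm) after 1 h RT dye loading, used for %activity and AC50 from titration series. Cells: Jurkat NFAT-β-lactamase/M1 line, treated with compound plus 1 uM carbachol for 5 h, 37 °C.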

[11] = Stat Signaling Pathway (AID 446; active = well fitted curve in either direction with a large enough effect, not every such curve was filed as active;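 note: ME-180 cervical cancer cells given 40 pM IL-6 alongside compound; SIE-controlled beta-lactamase reporter measured as 460/530 nm FRET emission ratio; % is set by controls: 0 for no effect and ±100 for the full control effect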); conditions: ME-180 SIE beta-lactamase reporter, IL-6 stimulated, 5 h; at 7.69 µM (top of the series)
Summary of the method: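 Screening format detects activators and inhibitors alike: ME-180 SIE-bla cells stimulated at 40 pM IL-6 for 5 hrs with compound, then dual-emission beta-lactamase read at 405 nm excitation.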

[12] = target: Glucocorticoid receptor (Homo sapiens) (UniProt P04150); assay: GR-GFP Redistribution (AID 450;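 active = compounds whose dose series gives a full or clear partial fitted curve of increased nuclear translocation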; note: potency is the fitted concentration of half-maximal effect); conditions: U2OS GR-GFP nuclear translocation, laser cytometry, 2 h
Glucocorticoid receptor (Homo sapiens), sequence (P04150 whole entry, looked up, the tested form may be a part): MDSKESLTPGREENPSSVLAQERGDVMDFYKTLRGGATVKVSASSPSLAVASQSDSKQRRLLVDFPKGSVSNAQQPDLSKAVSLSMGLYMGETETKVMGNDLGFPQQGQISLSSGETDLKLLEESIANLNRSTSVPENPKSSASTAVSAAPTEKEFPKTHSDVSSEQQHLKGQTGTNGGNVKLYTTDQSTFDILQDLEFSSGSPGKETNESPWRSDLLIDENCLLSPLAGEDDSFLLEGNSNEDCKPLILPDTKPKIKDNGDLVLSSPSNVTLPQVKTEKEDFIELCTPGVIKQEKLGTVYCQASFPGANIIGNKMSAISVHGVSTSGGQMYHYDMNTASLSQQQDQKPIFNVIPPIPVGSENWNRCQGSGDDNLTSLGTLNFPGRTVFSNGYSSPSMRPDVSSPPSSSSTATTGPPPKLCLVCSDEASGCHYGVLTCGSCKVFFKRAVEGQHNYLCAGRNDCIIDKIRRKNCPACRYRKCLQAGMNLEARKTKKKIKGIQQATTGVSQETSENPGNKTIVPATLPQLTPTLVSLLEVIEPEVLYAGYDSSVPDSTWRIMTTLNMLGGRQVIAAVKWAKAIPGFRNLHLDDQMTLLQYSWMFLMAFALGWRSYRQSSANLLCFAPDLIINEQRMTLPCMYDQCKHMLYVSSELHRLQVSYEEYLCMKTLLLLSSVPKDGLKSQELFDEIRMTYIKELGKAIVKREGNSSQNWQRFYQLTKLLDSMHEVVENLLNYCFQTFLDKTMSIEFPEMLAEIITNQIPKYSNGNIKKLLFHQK

[13] = target: Glucocorticoid receptor (Homo sapiens) (UniProt P04150); assay: GR-EFC Redistribution (AID 451; calls by dose curve; note: potency is the fitted concentration of half-maximal effect); conditions: CHO-K1 GR-EFC translocation, beta-gal luminescence, 2 h
Summary of the method: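 Translocation of GR-ED fusion to nuclear EA restores b-gal, read by luminescence after 1 h room-temperature detection. Engineered CHO-K1 biosensor cells, 1,000/well, exposed 2 h at 37 C to titrations up to 46 uM final.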

[14] = target: Mitogen-activated protein kinase 10 (Mus musculus) (UniProt Q61831); assay: JNK3 AlphaScreen Assay (AID 530; active = well fitted curve in either direction with a large enough effect, not every such curve was filed as active;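 note: kinase came from lysate of stimulated human HepG2 cells; signal reports phosphorylation of biotinylated GST-cJun 1-79 at Ser73 with 10 µM ATP; % is set by controls: 0 for no effect and ±100 for the full control effect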)
Summary of the method: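 Room-temperature AlphaScreen kinase assay; pre-activated HepG2 lysate as JNK3 source, biotin-GST-cJun(1-79) substrate, 10 uM ATP, compound 15 min preincubation.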

[15] = target: Cytochrome P450 3A4 (Homo sapiens) (UniProt P08684); assay: qHTS Assay for Inhibitors and Substrates of Cytochrome P450 3A4 (AID 884); note: % is set by controls: 0 for no effect and ±100 for the full control effect; nearly all actives have a fitted effect of over 50% in size
Cytochrome P450 3A4 (Homo sapiens), sequence (P08684 whole entry, looked up): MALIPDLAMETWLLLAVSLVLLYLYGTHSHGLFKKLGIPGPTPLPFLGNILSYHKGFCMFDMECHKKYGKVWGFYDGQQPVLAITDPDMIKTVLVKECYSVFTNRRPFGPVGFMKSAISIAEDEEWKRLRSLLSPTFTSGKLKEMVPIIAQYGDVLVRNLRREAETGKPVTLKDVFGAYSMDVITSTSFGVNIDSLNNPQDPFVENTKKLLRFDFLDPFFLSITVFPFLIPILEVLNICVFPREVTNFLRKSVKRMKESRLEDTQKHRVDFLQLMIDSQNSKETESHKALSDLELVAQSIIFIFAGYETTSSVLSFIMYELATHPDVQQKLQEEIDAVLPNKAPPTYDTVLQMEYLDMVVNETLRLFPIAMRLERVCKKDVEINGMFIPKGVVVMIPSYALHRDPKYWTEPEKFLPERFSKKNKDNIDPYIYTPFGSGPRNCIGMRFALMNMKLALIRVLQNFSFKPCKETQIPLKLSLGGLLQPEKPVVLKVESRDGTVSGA
Summary of the method: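 20 nM human CYP3A4 with 25 uM Luciferin-PPXE (at KM) in 200 mM KPO4, preincubated 10 min with compound; NADPH regeneration started a 60 min RT reaction. Luciferin detected by luminescence, normalized to 57 uM ketoconazole as full inhibition.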

[16] = target: Cytochrome P450 2D6 (Homo sapiens) (UniProt P10635); assay: qHTS Assay for Inhibitors and Substrates of Cytochrome P450 2D6 (AID 891); note: potency is the fitted concentration of half-maximal effect; nearly all actives have a fitted effect of over 60% in size
Cytochrome P450 2D6 (Homo sapiens), sequence (P10635 whole entry, looked up): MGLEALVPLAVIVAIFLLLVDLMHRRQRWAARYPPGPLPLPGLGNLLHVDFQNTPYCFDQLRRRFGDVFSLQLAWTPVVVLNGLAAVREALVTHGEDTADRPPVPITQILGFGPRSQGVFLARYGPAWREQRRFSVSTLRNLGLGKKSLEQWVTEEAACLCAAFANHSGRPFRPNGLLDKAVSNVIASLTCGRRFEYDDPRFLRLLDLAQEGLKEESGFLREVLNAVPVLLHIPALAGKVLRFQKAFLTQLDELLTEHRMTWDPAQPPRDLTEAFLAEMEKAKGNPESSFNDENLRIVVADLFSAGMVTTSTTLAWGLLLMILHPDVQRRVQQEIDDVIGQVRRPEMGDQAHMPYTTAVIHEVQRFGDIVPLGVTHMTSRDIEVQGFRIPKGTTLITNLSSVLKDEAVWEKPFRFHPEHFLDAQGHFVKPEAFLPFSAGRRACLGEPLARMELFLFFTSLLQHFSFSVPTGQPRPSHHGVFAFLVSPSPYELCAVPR
Summary of the method: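 Human CYP2D6 (5 nM) with 30 uM Luciferin-ME EGE (at Km) in 100 mM KPO4, compound preincubated 10 min, then NADPH regeneration system for 60 min at room temperature. Luciferin read by luminescence; normalized to 1.43 uM quinidine.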

[17] = target: Cytochrome P450 2C19 (Homo sapiens) (UniProt P33261); assay: qHTS Assay for Inhibitors and Substrates of Cytochrome P450 2C19 (AID 899); note: potency is the fitted concentration of half-maximal effect; nearly all actives have a fitted effect of over 60% in size
Cytochrome P450 2C19 (Homo sapiens), sequence (P33261 whole entry, looked up): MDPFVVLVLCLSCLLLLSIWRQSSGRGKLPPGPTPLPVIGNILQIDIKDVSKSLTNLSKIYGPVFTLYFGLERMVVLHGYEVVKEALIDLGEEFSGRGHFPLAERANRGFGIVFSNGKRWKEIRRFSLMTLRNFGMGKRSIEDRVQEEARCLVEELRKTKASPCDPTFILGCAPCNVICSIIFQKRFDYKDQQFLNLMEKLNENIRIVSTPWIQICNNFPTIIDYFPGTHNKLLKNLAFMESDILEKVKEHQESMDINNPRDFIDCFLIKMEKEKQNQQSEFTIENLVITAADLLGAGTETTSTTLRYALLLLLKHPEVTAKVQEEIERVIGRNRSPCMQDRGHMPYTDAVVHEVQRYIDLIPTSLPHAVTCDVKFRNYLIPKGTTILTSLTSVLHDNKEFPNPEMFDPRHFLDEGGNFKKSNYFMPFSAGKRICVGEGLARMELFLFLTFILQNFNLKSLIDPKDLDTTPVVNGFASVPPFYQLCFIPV
Summary of the method: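 Luminescence readout of luciferin formed from 10uM Luciferin-H EGE (KM level) by 5 nM CYP2C19 in 50mM KPO4. 60 min NADPH-driven reaction at 37C after 10 min compound preincubation; data scaled to 57uM ketoconazole inhibition.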

[18] = Confirmation and Secondary Assay for Modulators of Hemoglobin Beta Chain Splicing at IVS2 654 locus (AID 910);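 note: HeLa cells stably carrying EGFP split by mutant beta-globin IVS2-654 intron; % of control where 0% means no effect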
Summary of the method: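 Readout: per-well total peak green fluorescence (488 nm ex, 500–520 nm em) from objects 5–250 µm, reflecting correct splicing of an EGFP-654 reporter. Compounds were applied for 2 days at 37 °C to overnight-plated HeLa EGFP-654 cells; controls were DMSO and 500 nM IVS2-654 PNA.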

[19] = Confirmation and Secondary Assay for Modulators of Hemoglobin Beta Chain Splicing at IVS2 705 locus (AID 930);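 note: HeLa cells stably expressing the EGFP-705 splicing reporter; GFP fluorescence per well restored by corrected splicing of the IVS2-705 intron in EGFP; % of control where 0% means no effect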
Summary of the method: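 HeLa cells stably carrying EGFP interrupted by mutant beta-globin intron 2 (IVS2-705) treated 2 days at 37C with compound; 500 nM antisense PNA as control. Correct splicing read as total peak GFP intensity per well by laser-scanning cytometry.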

[20] = qHTS Assay for Lipid Storage Modulators (AID 1519; calls by dose curve); conditions: Drosophila S3 cells, BODIPY lipid droplet/cell ratio, laser cytometry, cells loaded with oleic acid
Summary of the method: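 Cells seeded at 5,000 per well were treated with compounds over a concentration series and loaded with oleic acid (400 uM, as added). Lipid droplet fluorescence (488 nm excitation, 500-530 nm channel) was read by laser-scanning cytometry and normalized to 20 uM Triacsin C.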

[21] = target: Ubiquitin carboxyl-terminal hydrolase 1 (Homo sapiens) (UniProt O94782); assay: Inhibitors of USP1/UAF1: Pilot qHTS (AID 504865);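 note: rhodamine fluorescence freed from ubiquitin-rhodamine substrate followed over time; top concentration of the series differs between compounds; % is set by controls: 0 for no effect and ±100 for the full control effect; nearly all actives have a fitted effect of over 35% in size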
Ubiquitin carboxyl-terminal hydrolase 1 (Homo sapiens), sequence (O94782 whole entry, looked up): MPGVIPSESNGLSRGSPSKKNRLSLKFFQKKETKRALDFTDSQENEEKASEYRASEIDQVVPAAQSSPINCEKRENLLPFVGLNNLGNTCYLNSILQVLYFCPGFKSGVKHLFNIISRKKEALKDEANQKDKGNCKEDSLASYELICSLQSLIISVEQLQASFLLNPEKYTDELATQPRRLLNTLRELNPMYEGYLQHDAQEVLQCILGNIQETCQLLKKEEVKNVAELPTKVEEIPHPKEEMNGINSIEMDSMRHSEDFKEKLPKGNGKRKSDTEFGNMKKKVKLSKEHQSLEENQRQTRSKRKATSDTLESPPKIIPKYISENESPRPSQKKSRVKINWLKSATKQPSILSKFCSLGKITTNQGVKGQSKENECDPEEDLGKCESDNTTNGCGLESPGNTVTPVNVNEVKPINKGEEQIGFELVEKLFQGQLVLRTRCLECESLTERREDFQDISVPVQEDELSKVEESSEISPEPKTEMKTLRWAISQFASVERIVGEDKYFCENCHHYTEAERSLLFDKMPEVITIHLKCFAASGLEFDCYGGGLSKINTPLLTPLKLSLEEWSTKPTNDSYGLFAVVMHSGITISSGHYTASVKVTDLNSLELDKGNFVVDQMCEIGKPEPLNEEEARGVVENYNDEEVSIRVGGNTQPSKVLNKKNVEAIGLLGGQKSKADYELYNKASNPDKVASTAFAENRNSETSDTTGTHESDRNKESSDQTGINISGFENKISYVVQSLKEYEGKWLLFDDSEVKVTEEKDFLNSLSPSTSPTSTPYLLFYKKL
Summary of the method: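 USP1/UAF1 complex (1nM) preincubated with compound 15 min at room temperature, then Ub-Rho substrate (150nM final) added. Fluorescence read kinetically at 480/540 nm, 6 reads every 60 seconds. Buffer: 50mM HEPES pH 7.8, 0.5mM EDTA, 0.1 mg/ml BSA, 1mM TCEP, 0.01% Tween-20.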

[22] = Primary qHTS for small molecule stabilizers of the endoplasmic reticulum resident proteome: Secreted ER Calcium Modulated Protein (SERCaMP) assay (AID 1508630); note: % is set by controls: 0 for no effect and ±100 for the full control effect
Summary of the method: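 GLuc-SERCaMP-expressing SH-SY5Y cells, pretreated 16 h with compound, are challenged with thapsigargin to empty ER calcium stores; after 4 h, coelenterazine is added directly to the medium and luminescence is imaged.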

Q: For `O=c1sn(-c2cccc3ccccc23)c(=O)n1Cc1ccccc1`, which Potency [1] is on record?
A: The Potency was “inactive”.

Q: And the Potency [2]?
A: The Potency was “inactive”.

Q: And the Potency [3]?
A: The Potency was “inactive and 7.42 µM (active)”.

Q: And the Potency [4]?
A: Its Potency is “inactive”.

Q: And the Z-AUC [5]?
A: Its Z-AUC is 0.462 (inactive).

Q: What about the Z-AUC ([5]; measured here: PEO1 parental Z-AUC) of the same compound?
A: The Z-AUC was 0.135.

Q: What about the Z-AUC ([5]; measured here: PEO4 Z-AUC) of the same compound?
A: The Z-AUC was 0.0223.

Q: Which Potency [1] does the source give for `OC[C@H]1O[C@@H](O[C@@H]2OC=C[C@H]3[C@H](O)[C@@H]4O[C@]4(CO)[C@@H]23)[C@H](O)[C@@H](O)[C@@H]1O` here?
A: The Potency was “inactive”.

Q: And the Potency [2]?
A: The Potency was “inactive”.

Q: What about the Potency [3] of the same compound?
A: The Potency was “inactive”.

Q: What about the outcome [6] of the same compound?
A: Its outcome is “inactive”.

Q: For `CC(C)n1cnc2c(NCc3cccc(C(F)(F)F)c3)ncnc21`, which Potency [1] is on record?
A: Its Potency is “inactive”.

Q: What about the Potency [7] of the same compound?
A: Its Potency is “inactive”.

Q: Which Potency [8] does the source give for `c1csc(CNc2ncnc3ccc(-c4ccc5c(c4)OCO5)cc23)c1` here?
A: Its Potency is > 11.4 µM (inactive).

Q: What about the Potency [9] of the same compound?
A: Its Potency is 0.398 µM (active).

Q: And the activity change, negative = inhibition [10]?
A: Its activity change, negative = inhibition is 5.05% (inactive).

Q: What about the activity, negative = inhibition [11] of the same compound?
A: Its activity, negative = inhibition is -12.1% (inactive).

Q: What about the Potency [12] of the same compound?
A: Its Potency is > 46 µM (inactive).

Q: What about the Potency [13] of the same compound?
A: The Potency was > 46 µM (inactive).

Q: What about the Potency [14] of the same compound?
A: Its Potency is “inactive”.

Q: And the Potency [15]?
A: Its Potency is “inactive”.

Q: What about the Potency [16] of the same compound?
A: Its Potency is 0.398 µM (active).

Q: And the Potency [17]?
A: The Potency was 3.98 µM (active).

Q: And the outcome [18]?
A: Its outcome is “inactive”.

Q: What about the outcome [19] of the same compound?
A: Its outcome is “inactive”.

Q: What about the activity change, negative = inhibition ([20]; at 57.5 µM (top of the series)) of the same compound?
A: Its activity change, negative = inhibition is 9.51% (inactive).

Q: And the max response ([20]; measured here: cell count channel max response)?
A: The max response was 14.3%.

Q: And the max response ([20]; measured here: lipid channel max response)?
A: Its max response is 25.9%.

Q: What about the Potency [21] of the same compound?
A: Its Potency is “inactive”.

Q: And the Potency [1]?
A: Its Potency is 11.6 µM (active).

Q: What about the Potency [22] of the same compound?
A: Its Potency is “inactive”.

Q: What about the Potency [7] of the same compound?
A: Its Potency is “inactive”.

Q: For `CCCC(NC(=O)/C(C#N)=C/c1cccc(Br)n1)c1ccccc1` (stereo not given), which Potency [1] is on record?
A: Its Potency is 16.4 µM (active).

Q: And the Potency [2]?
A: Its Potency is 2.91 µM (active).

Q: And the Potency [3]?
A: The Potency was 3.26 µM (active).
